Here are results for 36 molecules from PubChem BioAssay AID1259245 (Vanderbilt High Throughput Screening Facility, 2017).

Each structure is given as a SMILES string. Among all 40,000 compounds or so, about 1,400 (3.5%) were called active.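 How the source made its calls: active means any of four per-well response measures lying three or more SD from its plate-wide compound average, in either direction; inactive means the rest, inconclusive results apart.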 The full list was thinned out, with actives kept by preference.

Chain of Voltage-dependent calcium channel gamma-2 subunit (Mus musculus) + Glutamate receptor 2 (Rattus norvegicus) (O88602 whole entry, looked up): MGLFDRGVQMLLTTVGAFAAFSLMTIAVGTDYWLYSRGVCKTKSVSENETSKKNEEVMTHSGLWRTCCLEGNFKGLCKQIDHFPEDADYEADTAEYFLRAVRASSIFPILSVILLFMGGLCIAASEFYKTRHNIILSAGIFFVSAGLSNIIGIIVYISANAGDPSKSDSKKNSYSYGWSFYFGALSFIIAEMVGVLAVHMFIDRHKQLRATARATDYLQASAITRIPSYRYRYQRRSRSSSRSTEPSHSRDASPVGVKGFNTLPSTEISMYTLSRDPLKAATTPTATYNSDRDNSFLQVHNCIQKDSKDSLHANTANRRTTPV
Chain of Voltage-dependent calcium channel gamma-2 subunit (Mus musculus) + Glutamate receptor 2 (Rattus norvegicus) (P19491 whole entry, looked up): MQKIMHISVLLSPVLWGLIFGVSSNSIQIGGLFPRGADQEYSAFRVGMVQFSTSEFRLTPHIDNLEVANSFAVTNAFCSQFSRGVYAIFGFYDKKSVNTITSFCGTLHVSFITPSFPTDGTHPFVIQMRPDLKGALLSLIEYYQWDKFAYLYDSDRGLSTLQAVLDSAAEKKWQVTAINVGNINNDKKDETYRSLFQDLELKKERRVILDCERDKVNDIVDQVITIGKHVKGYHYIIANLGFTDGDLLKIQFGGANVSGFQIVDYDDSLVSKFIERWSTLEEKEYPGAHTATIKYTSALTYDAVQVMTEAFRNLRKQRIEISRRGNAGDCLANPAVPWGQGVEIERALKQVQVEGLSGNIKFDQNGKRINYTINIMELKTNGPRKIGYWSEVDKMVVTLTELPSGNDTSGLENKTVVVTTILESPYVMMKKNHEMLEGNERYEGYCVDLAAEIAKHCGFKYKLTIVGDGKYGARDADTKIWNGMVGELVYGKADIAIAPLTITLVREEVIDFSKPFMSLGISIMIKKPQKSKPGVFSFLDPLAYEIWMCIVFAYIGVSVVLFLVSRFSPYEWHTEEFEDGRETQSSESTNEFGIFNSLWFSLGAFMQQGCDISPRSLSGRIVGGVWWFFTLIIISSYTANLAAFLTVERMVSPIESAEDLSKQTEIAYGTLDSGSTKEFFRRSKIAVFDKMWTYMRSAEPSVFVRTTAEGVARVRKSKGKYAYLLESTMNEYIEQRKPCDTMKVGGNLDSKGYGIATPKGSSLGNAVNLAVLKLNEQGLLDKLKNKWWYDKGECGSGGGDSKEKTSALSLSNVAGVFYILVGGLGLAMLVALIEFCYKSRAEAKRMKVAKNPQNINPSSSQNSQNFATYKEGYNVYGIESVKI

This assay concerns the target Voltage-dependent calcium channel gamma-2 subunit (Mus musculus) + Glutamate receptor 2 (Rattus norvegicus) (UniProt O88602+P19491). Description: AMPAR-TARP gamma-2 complex positive or negative modulation – cell-based, membrane potential dye, primary screen (AID 1259245). The note with it: HEK293 GluA2+stargazin, membrane potential dye (FDSS), glutamate EC50, at 30 µM, hits were called plate by plate, in both directions; compound max-min signal: compound-alone response (agonism); glutamate slope, % of max: measured here: glutamate response slope, % max.
As to `COc1nn(C)cc1C(=O)NCC(=O)Nc1cccc(C)c1C`, the compound max-min signal is 0.067; the glutamate response, % of max is -0.69% (active); the glutamate slope, % of max amounted to 4.95%.
For `O=S(=O)(c1ccc2c(c1)CCCC2)N1CCN(c2ccc3nncn3n2)CC1` the same measures were 0.0592, 23.2% (inactive) and 46.1%.
Take `COCCNC(=O)Cn1cc(-c2nnc(C)o2)c2ccccc21`: the compound max-min signal was 0.0888; the glutamate response, % of max is 38.9% (inactive); the glutamate slope, % of max stood at 57.5%.
Take `O=C(NC(C(=O)O)C12CC3CC(CC(C3)C1)C2)c1cc([N+](=O)[O-])ccc1Cl` (stereo not drawn): the compound max-min signal was 0.0736; the glutamate response, % of max was 35.4% (inactive); the glutamate slope, % of max worked out at 56.5%.
The like results for `Cc1cccc(C)c1NC(=O)Cn1c(=O)n(C(C)C)c(=O)c2nscc21` were, in that order, 0.121, 32.1% (active) and 45.8%.
For `Cc1ccc(S(=O)(=O)N2CCCCC2CCN)cc1` (stereo not drawn) the same measures were 0.0595, 35.1% (inactive) and 57.7%.
Consider `COCCCNc1nc2c(c(=O)n(C)c(=O)n2C)n1CC(O)COc1ccc(C)c(C)c1` (stereo not drawn), for which the compound max-min signal amounted to 0.0698; the glutamate response, % of max was 46.2% (inactive); the glutamate slope, % of max amounted to 75.7%.
The like results for `COCCn1c(=NC(=O)c2cc(C)no2)sc2cc(SC)ccc21` were, in that order, 0.152, 31.8% (inactive) and 54.7%.
For `O=C(NC(C(=O)N1CCCCC1)C12CC3CC(CC(C3)C1)C2)c1ccc(F)cc1` (stereo not drawn) the same measures were 0.0524, 56.1% (active) and 79.2%.
For `Cc1cc(C)c2c(n1)nn1c(NCC(C)C)cc(C)nc21` the same measures were 0.313, 35.7% (active) and 52.5%.
For the molecule `COCc1cnc2c(c1SCc1ccc(Br)cc1)c(=O)n(C)c(=O)n2C`, the compound max-min signal stood at 0.0342; the glutamate response, % of max was 27% (inactive); the glutamate slope, % of max was 47.1%.
For `CCOC(=O)N1CCN(/C=C(\C#N)C(=O)Nc2ccccc2)CC1` the same measures were 0.158, 47.6% (inactive) and 78%.
For `CCOC(=O)c1cn(CC(=O)Nc2ccc(C)cc2Cl)c2nc(C)ccc2c1=O` the same measures were 0.132, 31.9% (inactive) and 51%.
For `COc1ccc(S(=O)(=O)N2CCN(c3ccc4nncn4n3)CC2)cc1C` the same measures were 0.114, 18.4% (inactive) and 44.4%.
As for `O=C(NCCCn1ccnc1)C(=O)Nc1c2c(nn1-c1ccc(Cl)cc1)CSC2`, the compound max-min signal is 0.0348; the glutamate response, % of max is 37.9% (inactive); the glutamate slope, % of max is 64.4%.
`O=C(NCCNc1ccc(Nc2ccncc2)nn1)c1cccc2ccccc12`: the compound max-min signal was determined as 0.274; the glutamate response, % of max is 30.8% (inactive); the glutamate slope, % of max worked out at 57.7%.
For `CCSc1ccccc1C(=O)N1CCN(c2ccc(-c3ccccn3)nn2)CC1` the same measures were 0.198, 34.1% (active) and 45%.
The like results for `Cc1ccc2nc(NC(=O)c3ccno3)sc2c1` were, in that order, 0.16, 53% (inactive) and 62.5%.
The like results for `CCCOC(=O)CC1C(=O)NCCN1C(=S)NC(=O)c1cccc(Cl)c1` (stereo not drawn) were, in that order, 0.102, 20% (inactive) and 39.3%.
With `CCOc1ccc2c(=O)c(Oc3ccccc3Br)coc2c1`, the compound max-min signal amounted to 0.0905; the glutamate response, % of max was 40.8% (inactive); the glutamate slope, % of max worked out at 58.4%.
The like results for `CN(C)C(CNC(=O)C(=O)Nc1ccc2c(c1)OCCO2)c1cccn1C` (stereo not drawn) were, in that order, 0.0533, 30.5% (inactive) and 63.5%.
For `O=C(NCc1ccsc1)c1c(F)cccc1F` the same measures were 0.0794, 28.8% (inactive) and 48.6%.
For `CCN1CC(c2nc3ccccc3n2Cc2ccc(Cl)cc2)CC1=O` (stereo not drawn) the same measures were 0.0749, 45% (inactive) and 70.4%.
Regarding `Cc1ccccc1C(=O)Nn1cnc2c(cnn2C(C)(C)C)c1=O`, the compound max-min signal is 0.0501; the glutamate response, % of max was 31.3% (inactive); the glutamate slope, % of max is 53.1%.
For `CCCC(CCC)C(=O)N1CCN(c2ncnc3c2nnn3-c2ccc(OC)cc2)CC1` the same measures were 0.0796, 50.3% (inactive) and 57.2%.
The like results for `COc1ccc(CN(CC(=O)N(C)c2ccccc2)S(=O)(=O)c2cccnc2)cc1` were, in that order, 0.128, 30.9% (inactive) and 52.8%.
For `CCCCCOc1cccc(C(=O)Nc2ccc(S(=O)(=O)Nc3nnc(CC)s3)cc2)c1` the same measures were 0.112, 38.7% (inactive) and 62.1%.
On to `COc1cccc(C(CNC(=O)c2ccc(OC(C)C)cc2)N2CCOCC2)c1` (stereo not drawn), for which the compound max-min signal worked out at 0.0693; the glutamate response, % of max is 22.5% (inactive); the glutamate slope, % of max worked out at 42.1%.
Regarding `CCOc1ccc(-c2cc(=O)n(CCCC(=O)Nc3cc(C)ns3)cn2)cc1`, the compound max-min signal amounted to 0.074; the glutamate response, % of max is -0.752% (active); the glutamate slope, % of max worked out at 5.34%.
Consider `COc1ccc(C)cc1S(=O)(=O)NCC1CCN(C2CCCC2)CC1`, for which the compound max-min signal is 0.046; the glutamate response, % of max was 35.2% (inactive); the glutamate slope, % of max was 60.4%.
For `CCOc1ccc(S(=O)(=O)NCc2ccc3c(c2)OCO3)cc1OCC` the same measures were 0.0924, 30.4% (inactive) and 55.6%.
The like results for `COc1ccc(CNC(=O)N2CCC(c3cccs3)CC2)cc1` were, in that order, 0.14, 40.4% (inactive) and 59.7%.
For `O=S(=O)(CCCOc1ccc(F)cc1)NCCCc1ccccc1` the same measures were 0.118, 50.6% (inactive) and 66.1%.
For `COc1cccc(-n2nnc3c(N4CCN(C(=O)c5c(OC)cccc5OC)CC4)ncnc32)c1`, the compound max-min signal turned out to be 0.0804; the glutamate response, % of max was 29.1% (inactive); the glutamate slope, % of max is 53.7%.
For `Cc1ccc(NC(=O)NCC(O)c2ccc(C(F)(F)F)cc2)cc1` (stereo not drawn) the same measures were 0.115, 16.6% (inactive) and 47.8%.
The like results for `COc1ccccc1OCC(=O)Nc1cc(C(=O)N2CCOCC2)cn(C)c1=O` were, in that order, 0.134, 36.2% (inactive) and 63%.
